Screening data: PubChem BioAssay, National Center for Advancing Translational Sciences (NCATS)
Sfp inh – Sfp phosphopantetheinyl transferase inhibition; 3.5% of 310,000 active; Q9F4F7; AID 1490; Biochemical Sfp PPTase activity, qHTS; Potency, µM, actives largely listed as inhibitors;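 further: the enzyme is Sfp with the accession as filed and its product quenches rhodamine fluorescence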
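Reaction rates are the 30-min fluorescence difference (ex 525, em 598 nm) in wells containing 15 nM Sfp, 5 uM rhodamine-CoA and 12.5 uM BHQ-2-YbbR at pH 7.6 with 10 mM MgCl2.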
Mm-Cpn inhibitor – blocks the Methanococcus maripaludis chaperonin Mm-Cpn | 0.031% of 330,000 active | Potency, µM (top dose mostly 76.9 µM), actives largely listed as inhibitors | purified Mm-Cpn ATPase, ADP Transcreener TR-FRET; further: nearly all actives have a fitted effect of over 80% in size
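Eu-cryptate anti-ADP/ADP-d2 competition gives a ratio inversely related to ADP. Enzyme at 25 nM was pre-exposed to compound for 10 min, then given 10 uM ATP for 30 min, 37°C throughout.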
PLK1 PBD inh – PLK1 (human) polo-box domain binding inhibition. P53350. Plk1 PBD binding of FITC phosphopeptide, fluorescence polarization. Potency, µM, actives largely listed as inhibitors. 2.8% of 360,000 active. AID 720504; further: series mostly up to about 57 µM; nearly all actives have a fitted effect of over 65% in size
G9a inh – G9a (human) methyltransferase inhibition | Q96KQ7 | G9a H3K9 monomethylation, AlphaScreen, 2 h | Potency, µM (doses to about 102 µM), hits mostly inhibitors | 8.8% of 350,000 active | AID 504332; further: nearly all actives have a fitted effect of over 75% in size
Target sequence (Q96KQ7 913-1193 limits assumed): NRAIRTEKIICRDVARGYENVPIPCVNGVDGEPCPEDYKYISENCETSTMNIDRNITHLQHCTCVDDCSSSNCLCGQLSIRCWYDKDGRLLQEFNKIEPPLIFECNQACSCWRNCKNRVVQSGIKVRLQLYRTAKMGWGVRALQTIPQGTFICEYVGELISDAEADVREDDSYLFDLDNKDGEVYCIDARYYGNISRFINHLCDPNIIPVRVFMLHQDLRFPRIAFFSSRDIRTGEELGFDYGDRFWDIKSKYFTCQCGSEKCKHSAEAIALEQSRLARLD
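Compounds were preincubated with 20 nM G9a for 15 min, after which biotinylated H3K9 peptide (500 nM) and SAM (20 uM) started a 2 h room-temperature reaction. Monomethylated product was quantified by antibody-based AlphaScreen chemiluminescence.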
CCT chaperon mod – modulators of cytosolic chaperonin (CCT/TRiC) activity; purified chaperonin ATPase assay, HTRF ADP detection, 30 min; activity change, % (concentration not given with the values), hits read low; 0.3% of 360,000 active; AID 651819; in the data active means activity change below about -30%
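First, chaperonin was dispensed at 40 nM or 20 nM final depending on batch activity. Next, compounds were pinned at 76 uM and ATP added at 10 uM. After 30 min at 37 °C, ADP detection reagents ran 30 min at ambient temperature.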
VDR inh – vitamin D3 receptor (human) inhibition. AID 504847. Potency, µM, most hits filed as inhibitors. VDR-SRC2-3 peptide fluorescence polarization, 2 h. P11473. 0.93% of 400,000 active
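Measured by FP: displacement of SRC2-3 coactivator peptide from VDR by library compounds, following a two-hour ambient incubation.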
A number is an active result; [ ] = remark or other dose. A selection: hits, their analogues and other compounds. The true share with any hit is near 10%. Unless noted, the call rests on the fitted dose curve; in most records, active means well fitted curve in the direction sought with a large enough effect; inconclusive means small, poorly fitted or top-dose-only effect, or another doubt; inactive means no such curve, though single readings can be large; an effect the other way counts as inactive or inconclusive.

Screening CC(=O)Oc1c(C)cc(OCC(O)CNC(C)C)c(C)c1C (configuration not stated) returned Sfp inh inactive, G9a inh inactive and VDR inh inactive.
CCCCCCOc1ccc(-c2nc3ccc(Br)cc3c(=O)o2)cc1 was read as G9a inh inactive and VDR inh inactive.
Screening O=C(Oc1ccc(Br)cc1C(=S)N1CCOCC1)c1ccccc1 returned Sfp inh inactive, Mm-Cpn inhibitor inactive, PLK1 PBD inh inactive, G9a inh 45µM, CCT chaperon mod inactive and VDR inh inactive.
Screening c1csc(-c2nnc(N3CCCCCC3)c3ccccc23)c1 returned Sfp inh inconclusive, Mm-Cpn inhibitor inactive, PLK1 PBD inh inactive, G9a inh 10µM, CCT chaperon mod inactive and VDR inh inactive.
For O=C(NC(Cc1ccccc1)C(=O)O)/C(=C\c1ccco1)NC(=O)c1ccccc1Br (configuration not stated) the results were Sfp inh 50.1µM, Mm-Cpn inhibitor inactive, PLK1 PBD inh inactive, G9a inh inconclusive, CCT chaperon mod inactive and VDR inh inactive.
Screening COC(=O)c1ccc(/C=N/NC(=S)NC(C)C)cc1 returned Sfp inh inactive, Mm-Cpn inhibitor inactive, PLK1 PBD inh 13.4µM, G9a inh inactive, CCT chaperon mod inactive and VDR inh 25.1µM.
Screening CCCn1nc([N+](=O)[O-])c(C(C#N)c2nc3ccccc3s2)c(Cl)c1=O (configuration not stated) returned Sfp inh inactive, Mm-Cpn inhibitor inactive, PLK1 PBD inh 23.8µM, G9a inh 7.08µM, CCT chaperon mod inactive and VDR inh inconclusive.
For CCOC(=O)c1c(NC(C)=O)sc2c(O)cccc12 the results were Sfp inh inactive, Mm-Cpn inhibitor inactive, PLK1 PBD inh inactive, G9a inh inconclusive, CCT chaperon mod inactive and VDR inh inactive.
O=C(N/N=C1/C[C@@H](O)[C@@H](O)[C@@H]2[C@@H]3C(=O)N(C4CCCCC4)C(=O)[C@H]3CC[C@@H]12)OCc1ccccc1 was read as Sfp inh inactive.
O=C1N(Cc2cccc(Cl)c2)C[C@@H]2C[C@@H](c3cccn3-c3cccnc3)N3CCC[C@@]123 was read as Sfp inh inactive, Mm-Cpn inhibitor inactive, PLK1 PBD inh inactive, G9a inh 50.1µM, CCT chaperon mod inactive and VDR inh inactive.
NNC(=O)c1ccc(Cn2cc(Br)cn2)o1 was read as Sfp inh inactive, Mm-Cpn inhibitor inactive, PLK1 PBD inh inactive, G9a inh inactive, CCT chaperon mod inactive and VDR inh inactive.
For O=C(CC(c1ccc(F)cc1)c1ccco1)N1CCCC1 (configuration not stated) the results were Sfp inh 32µM, Mm-Cpn inhibitor inactive, PLK1 PBD inh inactive, G9a inh 40µM, CCT chaperon mod inactive and VDR inh inactive.
Screening O=C(CSc1ccc2nnc(-c3cccnc3)n2n1)NCc1ccco1 returned Sfp inh 50µM, Mm-Cpn inhibitor inactive, PLK1 PBD inh inactive, G9a inh 79µM, CCT chaperon mod inactive and VDR inh inactive.
Cc1nnc(-c2ccc(Oc3ccc(Cl)cc3)c([N+](=O)[O-])c2)o1 was read as Sfp inh inactive, Mm-Cpn inhibitor inactive, PLK1 PBD inh 21µM, G9a inh inactive, CCT chaperon mod inactive and VDR inh inconclusive.
For Cn1c(=O)c2c([nH]c(=S)n2CCCc2ccccc2)n(C)c1=O the results were Sfp inh 50.1µM, Mm-Cpn inhibitor inactive, PLK1 PBD inh inactive, G9a inh inactive[0.501 µM], CCT chaperon mod inactive and VDR inh 79.4µM.
COc1ccccc1Nc1c2c(nc3ccc(NC(=O)/C=C/c4cccc(OC)c4OC)cc13)CCCC2 was read as G9a inh 11.2µM and VDR inh inactive.
Oc1cc(CNC2CCCCC2)c(O)cc1CNC1CCCCC1 was read as PLK1 PBD inh 5.3µM, CCT chaperon mod inactive and VDR inh inactive.
`CCCCCc1cc(=O)oc2c(C(CCN3CCCC(C)C3)c3cc(OC)c(OC)c(OC)c3)c(OC)cc(OC)c12` (configuration not stated) gave Sfp inh inactive, Mm-Cpn inhibitor inactive, PLK1 PBD inh inactive, G9a inh inconclusive, CCT chaperon mod inactive and VDR inh inactive.
Screening CC1CCC(NC(=O)C2(C)Cc3ccccc3C(=O)N2Cc2ccc(Cl)cc2)CC1 (configuration not stated) returned G9a inh inactive and VDR inh inactive.
Cc1ccc(-n2ncc3c(Nc4cccc(C)c4C)ncnc32)cc1 was read as G9a inh inactive and VDR inh inactive.
Screening CC(=O)N1CCC(N(Cc2ccc(C)o2)C(=O)Nc2ccc(C)cc2)CC1 returned G9a inh inactive and VDR inh inactive.
For COc1cccc(C2CC(=O)Nc3cc4c(cc32)OCCO4)c1OC (configuration not stated) the results were G9a inh inactive and VDR inh inactive.
O=C(Nc1cc(Cl)ccc1-n1cncn1)c1ccc(Br)o1 was read as Mm-Cpn inhibitor inactive, PLK1 PBD inh inactive, G9a inh 56µM, CCT chaperon mod inactive and VDR inh inactive.
`CCCNCCC(c1ccco1)c1ccccc1OC` (configuration not stated) gave Sfp inh inactive, Mm-Cpn inhibitor inactive, PLK1 PBD inh inactive, G9a inh inactive[0.501 µM], CCT chaperon mod inactive and VDR inh inactive.
Screening C=CCn1c(CCc2cc(C(C)(C)C)c(O)c(C(C)(C)C)c2)n[nH]c1=S returned Sfp inh inactive, Mm-Cpn inhibitor inactive, PLK1 PBD inh inactive, G9a inh 2µM, CCT chaperon mod inactive and VDR inh inactive.
For CCCn1c(=O)c2sccc2n2c(CCCC(=O)N3CCN(c4cccc(Cl)c4)CC3)nnc12 the results were G9a inh inactive and VDR inh inactive.
`CCc1ccccc1S(=O)(=O)Cc1ccc(C(=O)NCCc2ccc(C)cc2)o1` gave G9a inh inactive and VDR inh inactive.
Screening Cc1sc2nc(-c3ccccn3)[nH]c(=O)c2c1-c1ccccc1 returned Sfp inh 18µM, Mm-Cpn inhibitor inactive, PLK1 PBD inh 19µM, G9a inh 10µM, CCT chaperon mod inactive and VDR inh inconclusive.
For CCn1c(C(=O)Nc2ccc(C)cc2C)cc2sc(Cl)cc21 the results were G9a inh inactive and VDR inh inactive.
For CNc1nc(-c2ccc3c(c2)CCN3C(=O)CC(C)(C)C)c(C)s1 the results were Sfp inh inactive, Mm-Cpn inhibitor inactive, PLK1 PBD inh inconclusive, G9a inh inactive, CCT chaperon mod inactive and VDR inh inactive.
For Cn1ccnc1SCC(=O)c1ccc(F)cc1 the results were PLK1 PBD inh inactive, CCT chaperon mod inactive and VDR inh inactive.
